# Reference: PubChem BioAssay (NCATS)
# Several values for one entry are separate records, joined by “and”; a condition that tells them apart may be missing. Identical values can stand only once. Records with an inconclusive call do not appear. A call without a number means that no potency is given here. Activity calls are given as the source filed them. Calls come from the whole dose curve; as a rule, active = well fitted curve in the direction sought with a large enough effect; inconclusive = small, poorly fitted or top-dose-only effect, or another doubt; inactive = no such curve, though single readings can be large; an effect the other way counts as inactive or inconclusive.
# Legend:
# [1] = target: N-terminal Xaa-Pro-Lys N-methyltransferase 1 (Homo sapiens) (UniProt Q9BV86); experiment: qHTS Assay for Inhibitors of N-terminal methyltransferase 1 (NTMT1): LOPAC validation of the NTMT1 SAHH-coupled ThioGlo3 Assay (AID 1347143); settings: recombinant NTMT1, SAHH-coupled ThioGlo3 fluorescence; series mostly up to 114 µM;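 note: SAH from peptide methylation measured as thiol fluorescence via SAHH coupling and ThioGlo3; nearly all actives have a fitted effect of over 70% in size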
# N-terminal Xaa-Pro-Lys N-methyltransferase 1 (Homo sapiens), sequence (Q9BV86 whole entry, looked up): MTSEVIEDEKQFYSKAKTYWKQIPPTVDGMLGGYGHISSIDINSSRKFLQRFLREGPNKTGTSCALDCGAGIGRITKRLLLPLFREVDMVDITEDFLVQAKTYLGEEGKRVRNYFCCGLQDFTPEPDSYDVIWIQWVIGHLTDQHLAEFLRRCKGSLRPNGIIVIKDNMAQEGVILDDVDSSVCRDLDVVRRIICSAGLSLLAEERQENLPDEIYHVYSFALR
# Method in brief: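 Recombinant human NTMT1 (125nM) was pre-incubated 1 min at room temperature with compounds over a concentration range, then a mix of 100uM SAM, 10uM SAHH and 15uM ThioGlo3 (concentrations in added reagent) was added. ThioGlo3 fluorescence (ex 340/em 450nm) after 30 min was normalized to the initial reading.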
# Furin (Homo sapiens) = Furin (Homo sapiens) (UniProt P09958); experiment: Furin counterscreen qHTS for Zika virus inhibitors (AID 1347149); settings: furin enzymatic counterscreen, fluorogenic substrate; series mostly up to 57.5 µM; note: nearly all actives have a fitted effect of over 70% in size
# Furin (Homo sapiens), sequence (P09958 whole entry, looked up): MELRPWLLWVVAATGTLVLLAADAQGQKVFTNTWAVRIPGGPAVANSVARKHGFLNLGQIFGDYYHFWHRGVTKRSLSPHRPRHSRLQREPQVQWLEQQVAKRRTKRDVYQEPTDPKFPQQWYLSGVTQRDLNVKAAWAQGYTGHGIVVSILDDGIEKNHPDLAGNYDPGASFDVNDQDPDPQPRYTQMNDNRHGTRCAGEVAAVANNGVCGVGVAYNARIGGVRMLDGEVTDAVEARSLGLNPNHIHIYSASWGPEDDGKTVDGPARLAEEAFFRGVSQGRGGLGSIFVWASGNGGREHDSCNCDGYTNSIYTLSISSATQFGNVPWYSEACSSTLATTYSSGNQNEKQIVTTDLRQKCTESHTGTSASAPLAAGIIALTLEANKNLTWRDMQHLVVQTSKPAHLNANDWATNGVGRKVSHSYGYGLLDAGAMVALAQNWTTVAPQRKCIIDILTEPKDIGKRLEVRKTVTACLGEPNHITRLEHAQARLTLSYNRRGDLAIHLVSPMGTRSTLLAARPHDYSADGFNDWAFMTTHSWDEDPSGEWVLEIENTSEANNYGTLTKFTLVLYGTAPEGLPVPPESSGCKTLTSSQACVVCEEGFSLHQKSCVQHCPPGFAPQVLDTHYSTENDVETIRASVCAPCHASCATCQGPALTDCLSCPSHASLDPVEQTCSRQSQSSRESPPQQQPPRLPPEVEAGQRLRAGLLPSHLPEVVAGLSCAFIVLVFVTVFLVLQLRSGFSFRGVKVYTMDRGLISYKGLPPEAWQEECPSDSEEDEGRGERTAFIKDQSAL
# Method in brief: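 Fluorogenic cleavage of BOC-RVRR-AMC (2 microM final, Km ~15 µM) was monitored (ex 340, em 450 nm) at 37C after 15 min RT preincubation of 5 nM furin with compounds in HEPES pH 7.0 buffer with CaCl2 and Triton X-100. Percent inhibition was fitted to a 4-parameter Hill curve.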
# [2] = tested on: Zika virus NS2B-NS3 protease (unlinked); experiment: Optimization of GU AMC qHTS for Zika virus inhibitors: Unlinked NS2B-NS3 protease assay (AID 1347151); settings: recombinant ZIKV NS2B-NS3 protease, fluorogenic AMC substrate; series mostly up to 52.5 µM; note: nearly all actives have a fitted effect of over 80% in size
# Method in brief: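 Noncovalent NS2B hydrophilic domain–NS3 protease complex (25 nM final) in 10 mM Tris-HCl pH 8.0, 0.01% Tween 20; AMC substrate, room temperature 15 min (~20% conversion); fluorescence change normalized, 4-parameter Hill fit.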
# [3] = tested on: Zika virus NS2B-NS3 protease; experiment: Primary screen GU AMC qHTS for Zika virus inhibitors (AID 1347154); settings: Zika NS2B-NS3 unlinked protease, AMC fluorogenic substrate; series mostly up to 54.1 µM; note: nearly all actives have a fitted effect of over 70% in size
# Method in brief: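 Unlinked Zika NS2B hydrophilic domain–NS3 protease complex at 25 nM in 10 mM Tris-HCl pH 8.0, 0.01% Tween 20, with an AMC peptide substrate. Fluorescence change (340/450 nm) over 15 min at room temperature, normalized to controls, fitted to 4-parameter Hill.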
# [4] = Confirmatory screen GU Rhodamine qHTS for Zika virus inhibitors qHTS (AID 1347157); settings: purified enzyme assay, Rhodamine110 substrate fluorescence, 15 min; note: nearly all actives have a fitted effect of over 70% in size
# Source text: Avindra Nath, Ph.D., National Institute of Neurological Disorders and Stroke (NINDS), Bethesda, MD
# Radhakrishnan Padmanabhan, Ph.D., Georgetown University (GU), Washington D.C.
# Zika Virus causes congenital defects, including microcephaly and is associated with Guillain-Barre syndrome, eningoencephalitis and myelitis in infected adult. […] Using a target-based approach, we hope to establish a screening paradigm to uncover novel, cell-active NS2B-NS3 protease (Zika Virus) specific inhibitors from NCATS' collection of small molecules using qHTS.
# Four assay panel was created to identify potential Zika Virus inhibitors. Namely, (1) GU unlinked NS2B-NS3 AMC tagged protease qHTS, (2) GU unlinked NS2B-NS3 Rhodamine tagged protease qHTS, (3) NINDS linked NS2B-NS3 AMC tagged protease qHTS, (4) NINDS linked NS2B-NS3 Rhodamine tagged protease qHTS. Active compounds were re-acquired and re-screened to confirm inhibition. Inhibitors were further screened against various confirmatory and counterscreens in dose response format.
# Early Translation Branch (ETB)
# National Center for Advancing Translational Sciences (NCATS), Rockville, MD
# National Institute of Health (NIH), Bethesda, Maryland
# Padmanabhan lab provided the NS2B hydrophilic domain and NS3 protease domain in a noncovalent complex used for the unlinked assay. Control compound aprotinin is obtained from Thermo Scientific (#78432; Waltham, Massachusetts). […]
# Briefly, 3 microL of enzyme (25 nM final concentration), in assay buffer (10 mM Tris-HCl pH 8.0 with 0.01% Tween 20) were dispensed into a 1,536-well solid-bottom black plate (Greiner Bio One, Monroe, NC). […] Plates were then immediately read on a ViewLux High-throughput CCD imager (PerkinElmer, Waltham, MA) equipped with FITC fluorescence optics (480(20) nm excitation, 540(25) nm emission), then incubated (room temperature, protected from light) for 15 minutes (~15% conversion). The change in fluorescence intensity over the 15-minute reaction period was normalized against no-inhibitor and no-enzyme controls and the resulting percent inhibition data were fitted to a 4-parameter Hill equation. […]
# [5] = qHTS of pediatric cancer cell lines to identify multiple opportunities for drug repurposing: Confirmatory screen for Saos-2 cells (AID 1347127); settings: Saos-2 osteosarcoma cell viability; series mostly up to 45.9 µM; note: nearly all actives have a fitted effect of over 60% in size
# Method in brief: (§1)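 Viability after 48 h compound treatment at 37C, 500-1,000 cells/well, read as ATP luminescence with CellTiter-Glo. Primary screens used 11-point (MIPE, 0.78 nM-46 µM) or 8-point (NPC, 0.59 nM-46 µM) final concentrations; follow-up screens used 11-point dilutions.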
# [6] = qHTS of pediatric cancer cell lines to identify multiple opportunities for drug repurposing: Confirmatory screen for OHS-50 cells (AID 1347128); settings: OHS-50 osteosarcoma cells viability; series mostly up to 45.9 µM;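 note: compound exposure lasted 48 h at 37 degrees C; nearly all actives have a fitted effect of over 55% in size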
# Method in brief: as §1
# [7] = qHTS of pediatric cancer cell lines to identify multiple opportunities for drug repurposing: Confirmatory screen for SK-N-SH cells (AID 1347129); settings: SK-N-SH neuroblastoma cell viability; series mostly up to 46.1 µM;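 note: cells exposed to compound for 48 h before viability read; nearly all actives have a fitted effect of over 60% in size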
# Method in brief: as §1
# [8] = tested on: Zika virus NS2B-NS3 protease (linked construct); experiment: Confirmatory screen NINDS AMC qHTS for Zika virus inhibitors (AID 1347152); settings: Purified linked NS2B-NS3, AMC substrate fluorescence; series mostly up to 56.6 µM; note: nearly all actives have a fitted effect of over 70% in size
# Method in brief: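 Linked NS2B-NS3 protease, 1 nM, in 10 mM Tris-HCl pH 8.0, 0.01% Tween 20; compounds preincubated 15 min at room temperature. Nle-KRR-AMC 10 microM (Km 18.3 µM); 15-min fluorescence change (340/450 nm) fitted to 4-parameter Hill.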
# [9] = tested on: Zika virus NS2B-NS3 protease (unlinked complex); experiment: Confirmatory screen GU AMC qHTS for Zika virus inhibitors (AID 1347153); settings: Recombinant NS2B-NS3 protease, AMC substrate fluorescence; series mostly up to 57.1 µM; note: nearly all actives have a fitted effect of over 70% in size;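 for potency: enzyme at 25 nM with substrate at 10 µM below its Km of 18.3 µM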
# Method in brief: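 Noncovalent NS2B hydrophilic domain/NS3 protease complex (25 nM) in 10 mM Tris-HCl pH 8.0, 0.01% Tween 20 was preincubated 15 min at room temperature with compounds. Then 10 µM AMC substrate (Km 18.3 µM) was added; fluorescence was read over 15 min and fitted to a 4-parameter Hill equation.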
# Potency is the fitted concentration of half-maximal effect.
smiles,measurement,setting,value
O=c1c(O)c(-c2cc(O)c(O)c(O)c2)oc2cc(O)cc(O)c12,Potency,[1],5.01 µM (active)
same,Potency,Furin (Homo sapiens),inactive
same,Potency,[2],21.2 µM (active)
same,Potency,[3],9.61 µM (active)
same,Potency,[4],17.8 µM (active)
CC(=O)O[C@H]1C(=O)[C@@]2(C)C([C@H](OC(=O)c3ccccc3)[C@]3(O)C[C@H](OC(=O)[C@H](O)[C@@H](NC(=O)c4ccccc4)c4ccccc4)C(C)=C1C3(C)C)[C@]1(OC(C)=O)CO[C@@H]1C[C@@H]2O (stereo not given in full),Potency,[5],0.0233 µM (active)
same,Potency,[6],0.0208 µM (active)
same,Potency,[3],inactive
CCN(CCO)CCCC(C)Nc1ccnc2cc(Cl)ccc12 (stereo not given),Potency,[5],inactive
same,Potency,[6],inactive
same,Potency,[7],inactive
same,Potency,[3],inactive
CN(C)c1ccc(O)c2c1C[C@H]1C[C@H]3[C@H](N(C)C)C(=O)C(C(N)=O)=C(O)[C@@]3(O)C(=O)C1=C2O,Potency,[5],inactive
same,Potency,[6],inactive
same,Potency,[7],11.8 µM (active)
same,Potency,Furin (Homo sapiens),inactive
same,Potency,[8],inactive
same,Potency,[9],inactive
CCOc1cc(CC(=O)N[C@@H](CC(C)C)c2ccccc2N2CCCCC2)ccc1C(=O)O,Potency,[5],inactive
same,Potency,[6],inactive
same,Potency,[7],inactive
same,Potency,[3],inactive
O=C(CCc1ccc(O)cc1)c1c(O)cc(O)cc1O,Potency,[5],inactive
same,Potency,[6],inactive
same,Potency,[7],inactive
same,Potency,[2],inactive
O=C(NCC1CCCCN1)c1cc(OCC(F)(F)F)ccc1OCC(F)(F)F (stereo not given),Potency,[5],inactive
same,Potency,[7],inactive
same,Potency,[3],inactive
CCCOc1ccc2nc(NC(=O)OC)[nH]c2c1,Potency,[5],0.827 µM (active)
same,Potency,[3],inactive
Cc1ccc(NC(=O)c2ccc(CN3CCN(C)CC3)cc2)cc1Nc1nccc(-c2cccnc2)n1,Potency,[5],inactive
same,Potency,[7],inactive
same,Potency,[3],inactive
Clc1ccc(C(Cn2ccnc2)OCc2ccsc2Cl)c(Cl)c1 (stereo not given),Potency,[5],10.4 µM (active)
same,Potency,[6],11.7 µM (active)
same,Potency,[3],inactive
CN(C)c1ccc2nc3ccc(=[N+](C)C)cc-3sc2c1,Potency,[5],1.17 µM (active)
same,Potency,[6],8.27 µM (active)
same,Potency,[7],4.18 µM (active)
same,Potency,[3],inactive
C=C(c1ccc(C(=O)O)cc1)c1cc2c(cc1C)C(C)(C)CCC2(C)C,Potency,[6],inactive
same,Potency,[7],inactive
same,Potency,Furin (Homo sapiens),inactive
same,Potency,[8],19.2 µM (active)
same,Potency,[9],19.2 µM (active) and 21.5 µM (active)
same,Potency,[3],9.61 µM (active) and 14.4 µM (active)
CC(C)C[C@H](NC(=O)[C@H](Cc1ccccc1)NC(=O)c1cnccn1)B(O)O,Potency,[5],0.208 µM (active)
same,Potency,[6],0.0737 µM (active)
same,Potency,[7],0.0332 µM (active)
same,Potency,Furin (Homo sapiens),inactive
same,Potency,[2],inactive
same,Potency,[3],inactive
CN(C)C(=O)[C@H](O)[C@H](Cc1ccccc1)NC(=O)c1cc2cc(Cl)ccc2[nH]1,Potency,[1],inactive
same,Potency,Furin (Homo sapiens),inactive
same,Potency,[2],26.7 µM (active)
same,Potency,[9],inactive
c1cnc2cc3c(cc2n1)C1CNCC3C1,Potency,[6],inactive
same,Potency,[7],inactive
same,Potency,[2],inactive
same,Potency,[3],inactive
Nc1nc(OCc2ccccc2)c2[nH]cnc2n1,Potency,[5],inactive
same,Potency,[6],inactive
same,Potency,[7],inactive
same,Potency,[1],inactive
same,Potency,[2],inactive
same,Potency,[3],inactive
Cc1nc(Nc2ncc(C(=O)Nc3c(C)cccc3Cl)s2)cc(N2CCN(CCO)CC2)n1,Potency,[5],inactive
same,Potency,[6],inactive
same,Potency,[7],4.18 µM (active)
same,Potency,Furin (Homo sapiens),50.1 µM (active)
same,Potency,[2],398 µM (active)
same,Potency,[3],inactive
CCc1nc(N)nc(N)c1-c1ccc(Cl)cc1,Potency,[7],inactive
same,Potency,Furin (Homo sapiens),inactive
same,Potency,[2],inactive
same,Potency,[8],inactive
same,Potency,[9],inactive
same,Potency,[3],inactive
CCN(CC)CCOc1ccc(Nc2ncc3cc(-c4c(Cl)cccc4Cl)c(=O)n(C)c3n2)cc1,Potency,[5],1.47 µM (active)
same,Potency,[6],1.31 µM (active)
same,Potency,[7],0.833 µM (active)
same,Potency,[2],inactive
same,Potency,[3],inactive
COc1cc(C(C)=O)ccc1OCCCN1CCC(c2noc3cc(F)ccc23)CC1,Potency,[5],inactive
same,Potency,[7],inactive
same,Potency,[3],inactive
Nc1nc(Cl)nc2c1ncn2[C@H]1C[C@H](O)[C@@H](CO)O1,Potency,[5],inactive
same,Potency,[3],inactive
Cc1cc(C2CCCCC2)n(O)c(=O)c1,Potency,[7],2.35 µM (active)
same,Potency,[3],inactive
Cc1c(C(=O)NN2CCCCC2)nn(-c2ccc(Cl)cc2Cl)c1-c1ccc(Cl)cc1,Potency,[5],20.8 µM (active)
same,Potency,[7],inactive
same,Potency,[3],inactive
O=C1c2c(O)cc(O)cc2OC(c2ccc(O)c(O)c2)C1O (stereo not given),Potency,[5],inactive
same,Potency,[6],inactive
same,Potency,[7],inactive
same,Potency,[1],25.1 µM (active)
same,Potency,[2],inactive
C[C@]12CCC(=O)C=C1CC[C@@H]1[C@H]2[C@@H](O)C[C@@]2(C)[C@H]1CC[C@]2(O)C(=O)CO,Potency,[5],inactive
same,Potency,[6],inactive
same,Potency,[7],inactive
same,Potency,[3],inactive
Nc1ncn([C@H]2C[C@H](O)[C@@H](CO)O2)c(=O)n1,Potency,[5],inactive
same,Potency,[6],inactive
same,Potency,[7],inactive
same,Potency,[3],inactive
CS(=O)(=O)OCCCCOS(C)(=O)=O,Potency,[6],inactive
same,Potency,[7],inactive
same,Potency,[3],inactive
CCN(CC)C(=S)SSC(=S)N(CC)CC,Potency,[5],16.5 µM (active)
same,Potency,[7],inactive
same,Potency,[1],4.47 µM (active)
same,Potency,[2],inactive
same,Potency,[3],inactive
